Compounds with a hit are over-represented: about 2.4% of the library has one in this group of screens.
Pol kappa inh = DNA polymerase kappa (human) inhibition | 0.53% of 400,000 active | purified Pol kappa, fluorescent DNA synthesis assay, 10 min | Q9UBT6 | Potency, µM (top dose mostly 107 µM), without a hit: top-dose activity, negative = inhibition, actives largely listed as inhibitors; note: % is set by controls: 0 for no effect and ±100 for the full control effect
Target sequence (Q9UBT6 whole entry, looked up): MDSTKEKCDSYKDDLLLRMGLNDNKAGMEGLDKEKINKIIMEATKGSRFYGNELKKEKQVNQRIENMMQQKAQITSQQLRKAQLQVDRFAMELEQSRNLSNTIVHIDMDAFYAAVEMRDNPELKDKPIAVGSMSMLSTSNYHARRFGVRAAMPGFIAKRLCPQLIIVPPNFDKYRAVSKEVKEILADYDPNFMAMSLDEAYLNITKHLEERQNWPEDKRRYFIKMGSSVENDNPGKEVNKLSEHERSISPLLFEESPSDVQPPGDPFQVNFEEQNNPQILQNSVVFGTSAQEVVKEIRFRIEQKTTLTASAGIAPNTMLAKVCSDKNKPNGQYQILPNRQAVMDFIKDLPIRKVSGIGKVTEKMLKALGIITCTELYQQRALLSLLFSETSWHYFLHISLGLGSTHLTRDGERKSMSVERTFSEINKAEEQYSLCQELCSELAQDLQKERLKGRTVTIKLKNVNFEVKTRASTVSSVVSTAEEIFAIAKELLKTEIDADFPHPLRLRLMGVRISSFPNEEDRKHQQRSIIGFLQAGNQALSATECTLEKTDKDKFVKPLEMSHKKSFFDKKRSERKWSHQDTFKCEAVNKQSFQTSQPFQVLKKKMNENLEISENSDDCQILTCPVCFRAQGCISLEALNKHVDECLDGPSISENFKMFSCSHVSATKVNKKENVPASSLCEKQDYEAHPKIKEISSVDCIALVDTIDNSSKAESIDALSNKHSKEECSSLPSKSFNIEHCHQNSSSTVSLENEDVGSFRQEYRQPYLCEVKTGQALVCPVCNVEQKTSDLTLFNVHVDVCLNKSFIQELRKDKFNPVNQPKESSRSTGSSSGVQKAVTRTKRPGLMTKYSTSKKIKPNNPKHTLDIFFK
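Readout: fluorescence, taken kinetically at 0 and 10 min. Conditions: 10 nM Pol kappa, 15 min RT compound preincubation, 50 nM substrate final. Controls: enzyme-free buffer wells.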
POLB inh = inhibitors of human DNA polymerase beta; P06746; Pol beta primer extension/strand displacement, fluorescence kinetic; Potency, µM (series often up to 114 µM), inactives show top-dose activity change, negative = inhibition, actives largely listed as inhibitors; 1.3% of 340,000 active; AID 485314; note: % is set by controls: 0 for no effect and ±100 for the full control effect
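10 nM enzyme + cpd, 15 min RT; start with substrate 50 nM final; read 0 min and after 10 min RT. Corrected, normalized data; 4-parameter Hill curve fit.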
Pol eta inh = inhibitors of human DNA polymerase eta. 1.2% of 390,000 active. Potency, µM (doses to about 114 µM), without a hit: top-dose activity change, negative = inhibition, actives largely listed as inhibitors. recombinant Pol eta, fluorescent DNA replication assay. Q9Y253; note: % is set by controls: 0 for no effect and ±100 for the full control effect
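Pol eta at 10 nM preincubated with compounds 15 min at room temperature; reaction started with fluorescent substrate (50 nM final) and read kinetically at 0 and 10 min.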
Pol iota inh = inhibitors of human DNA polymerase iota; Q9UNA4; Pol iota fluorescent replication assay, 10 min; Potency, µM (doses to about 115 µM), for the others: at the highest dose activity, negative = inhibition, usual class: inhibitors; 1% of 390,000 active; AID 588590
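Pol iota at 10 nM preincubated 15 min with compounds at room temperature; reaction started with fluorescent substrate, 50 nM final. Fluorescence read kinetically at 0 and 10 min; buffer-only wells as negative control.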
GCN5L2 inh = inhibitors of human GCN5L2 histone acetyltransferase. Q92830. GCN5L2 HAT assay, ThioGlo1 CoA-SH fluorescence. Potency, µM (top dose mostly 58.9 µM), without a hit: at the top dose activity change, negative = inhibition, usual class: inhibitors. 0.21% of 390,000 active; note: % is set by controls: 0 for no effect and ±100 for the full control effect
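Enzyme at 20nM final was mixed with library compounds for 15 min at room temperature. Peptide H3(1-25) at 75uM, acetyl-CoA at 70uM and ThioGlo1 at 50uM were then added. Plates were read immediately and after 20 min (Ex340nm/Em540nm).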
GLS inhibitor = inhibitors of human glutaminase (GLS); GLS enzymatic activity, qHTS titration; Potency, µM (top dose mostly 45.5 µM), for the others: at the highest dose activity change, negative = inhibition, hits mostly inhibitors; 0.21% of 410,000 active; note: % is set by controls: 0 for no effect and ±100 for the full control effect
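Assay buffer: 45 mM KH2PO4 pH 8.2, 0.02% Tween-20. hKGA acts on L-glutamine (1 mM solution added); product glutamate is reported by an oxidase/peroxidase Amplex Red coupling, with fluorescence taken at baseline and 30 min.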
Active calls of the source: *; u = inconclusive; x = no result given; [ ] = dose if it differs, or a comment. Calls come from the whole dose curve; as a rule, active = well fitted inhibition curve with a large enough effect; inconclusive = small, poorly fitted or top-dose-only effect, or another doubt; inactive = no such curve, though single readings can be large or run the other way. Potency is the fitted concentration of half-maximal effect.

SMILES | Pol kappa inh | POLB inh | Pol eta inh | Pol iota inh | GCN5L2 inh | GLS inhibitor
O=C(CNC(=O)C(c1ccccc1)c1ccccc1)OCC(=O)c1cccc2ccccc12 | 9.6% | x | x | 18.1% | x | x
COc1ccc(CCNC(=O)COC(=O)c2ccc([N+](=O)[O-])o2)cc1 | -9.1% | x | u | u | -2.2% | 0.8%
CC(=O)N(CCC(Cc1ccccc1)c1ccco1)Cc1ccco1 (stereo unspecified) | u | u | 50.1µM* | u | 1.7% | -13.3%
CCOc1[nH]c(/N=C/c2ccccc2)c(C#N)c1C#N | -2.0% | x | x | u | x | x
O=C(N/N=C/c1cc(Br)c(O)c(Br)c1O)c1cccnc1 | -1.5% | 39.8µM* | 39.8µM* | 7.1% | -14.7% | -23.6%
N#Cc1ccc2c(c1)nnn2-c1ccccc1 | -0.9% | x | -19.2% | 55.4% | x | 13.6%

Compound activity (PubChem BioAssay)
